ELG1 genotox: qHTS screen for small molecules that induce genotoxicity in human embryonic kidney (HEK293T) cells expressing luciferase-tagged ELG1; Potency, µM (series often up to 46 µM), for inactives: at the highest dose activity change, positive = activation, actives largely listed as activators; 1.3% of 330,000 active; HEK293T ELG1-luciferase reporter, luminescence, 16 h; also: % of control where 0% means no effect; nearly all actives have a fitted effect of over 60% in size
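HEK293T cells expressing luciferase-tagged ELG1 were exposed to compound or DMSO vehicle for 16 hr at 37 °C and 5% CO2. Luciferase activity was then measured with ONE-Glo after 30 min at room temperature.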
FLuc modulator: qHTS profiling assay for firefly luciferase inhibitor/activator using purifed enzyme and Km concentrations of substrates (counterscreen for miR-21 project); Luciferin 4-monooxygenase (Photinus pyralis), P08659; purified FLuc, Km substrates, luminescence inhibition; Potency, µM (series often up to 57.5 µM), inactives show at the highest dose activity change, negative = inhibition, usual class: inhibitors; 6.9% of 360,000 active; AID 588342, 2011;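 also: plate controls were vehicle for no effect and reference inhibitor for full effect; nearly all actives have a fitted effect of over 55% in size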
Target sequence (P08659 whole entry, looked up): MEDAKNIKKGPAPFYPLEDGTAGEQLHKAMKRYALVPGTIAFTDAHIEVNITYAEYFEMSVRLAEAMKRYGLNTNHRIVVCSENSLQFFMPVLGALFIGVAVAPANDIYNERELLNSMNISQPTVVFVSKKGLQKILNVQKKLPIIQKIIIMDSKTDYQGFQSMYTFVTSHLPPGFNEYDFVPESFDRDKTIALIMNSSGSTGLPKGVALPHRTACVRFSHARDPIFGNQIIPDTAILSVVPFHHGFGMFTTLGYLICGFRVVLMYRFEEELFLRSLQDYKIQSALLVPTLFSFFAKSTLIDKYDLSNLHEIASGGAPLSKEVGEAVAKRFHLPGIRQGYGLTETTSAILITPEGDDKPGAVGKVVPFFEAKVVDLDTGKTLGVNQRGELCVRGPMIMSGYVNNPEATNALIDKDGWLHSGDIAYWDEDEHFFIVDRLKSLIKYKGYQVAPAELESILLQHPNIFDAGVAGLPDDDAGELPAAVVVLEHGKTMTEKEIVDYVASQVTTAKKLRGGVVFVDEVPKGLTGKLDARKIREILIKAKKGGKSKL
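Purified P. pyralis luciferase (10nM final) with 10uM D-luciferin and 10uM ATP (Km levels) in 50mM Tris acetate pH 7.5, 10mM Mg acetate, 0.01% Tween-20, 0.05% BSA; qHTS 6-point titration, ~60 µM downward; luminescence read.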
ELG1 DNA repair: qHTS screen for small molecules that inhibit ELG1-dependent DNA repair in human embryonic kidney (HEK293T) cells expressing luciferase-tagged ELG1. HEK293T ELG1-luciferase reporter, luminescence, 16 h; DNA damage induced by 5-fluorouridine. Potency, µM (titrated, usually from 46.1 µM), inactives show top-dose activity change, negative = inhibition, hits mostly inhibitors. 2.3% of 330,000 active. AID 504467, 2011; also: % is scaled to controls: 0 for no effect and ±100 for the full control effect; nearly all actives have a fitted effect of over 55% in size
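In this reporter screen, reduction of luminescence relative to DMSO vehicle indicated activity. Compounds and 5-fluorouridine were added together to 2,000 cells per well, incubated for 16 hr at 37 °C, then developed with ONE-Glo.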
NPC1 promoter act: qHTS Assay for NPC1 Promoter Activators; 2.4% of 320,000 active; Huh7 NPC1 promoter luciferase reporter, 24 h; Potency, µM (series often up to 9.22 µM), for the others: top-dose activation, most hits filed as activators; also: % of control where 0% means no effect; nearly all actives have a fitted effect of over 60% in size
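NPC1 promoter–luciferase Huh7 cells; 24 h compound; luminescence.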
Rab9 prom act: qHTS Assay for Rab9 Promoter Activators | Potency, µM (doses to about 9.22 µM), without a hit: at the top dose activation, negative = inhibition, actives largely listed as activators | 2.8% of 320,000 active | Huh7 Rab9 promoter-luciferase reporter, luminescence, 24 h | AID 485297, 2010; also: % of control where 0% means no effect; nearly all actives have a fitted effect of over 60% in size
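Luciferase signal after 10 min detection reagent at ambient indicates Rab9 promoter upregulation; stably transfected Huh7 cells were treated 24 h with compound in DMSO at 37 °C, 5% CO2.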
SMN2 splice up: qHTS Assay for Enhancers of SMN2 Splice Variant Expression; HEK293 SMN2-luciferase splicing reporter, luminescence, 30-36 h; Potency, µM (highest dose often 46.1 µM), inactives show at the top dose activity change, positive = activation, usual class: activators; 2.8% of 210,000 active; also: % of control where 0% means no effect; nearly all actives have a fitted effect of over 55% in size
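HEK293 cells carry an SMN2 minigene-luciferase reporter in which exon 7 inclusion puts luciferase in frame. Cells were seeded at 2000 cells/well, attached for 10-12 hours, then exposed to compounds for 30-36 hours at 37C before ONE-Glo luminescence.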
* hit, by the source's call; [ ] = dose if it differs, or a comment. Only some compounds are listed: those with a hit (about 9.4% of all), similar ones and a draw of the others. Calls follow the shape of the dose curve; as a rule, active = well fitted curve in the direction sought with a large enough effect; inconclusive = small, poorly fitted or top-dose-only effect, or another doubt; inactive = no such curve, though single readings can be large; an effect the other way counts as inactive or inconclusive. Potency is read from the fitted curve at half-maximal effect.

For COc1ccc(C(=O)NNC(=S)NC(=O)c2cc(-c3ccccc3)nc3ccccc23)cc1 the results were ELG1 genotox -5%, FLuc modulator 12µM*, ELG1 DNA repair -4%, NPC1 promoter act -1%, Rab9 prom act 3% and SMN2 splice up -14%.
Screening CCOC(=O)c1sc(NC(=S)NC(=O)c2ccccc2)c(C(=O)OCC)c1C returned ELG1 genotox 14%, FLuc modulator 3%, ELG1 DNA repair -9%, NPC1 promoter act -1%, Rab9 prom act 0% and SMN2 splice up 13%.
Screening Cc1ccc(OCc2nc(-c3cccs3)no2)c([N+](=O)[O-])c1 returned ELG1 genotox inconclusive, FLuc modulator 0.76µM*, ELG1 DNA repair inconclusive, NPC1 promoter act 0.4µM*, Rab9 prom act 0.25µM* and SMN2 splice up 2.8µM*.
`COc1ccc(C(=O)Nc2ccc(N3CCCC3)cc2)cc1OC` gave ELG1 genotox inconclusive, FLuc modulator 5.4µM*, ELG1 DNA repair inconclusive, NPC1 promoter act 3.5µM* and Rab9 prom act 4µM*.
`Cc1ccc(C2CC(=O)Nc3cc4c(cc32)OCCO4)cc1Br` (configuration not stated) gave FLuc modulator -15% and SMN2 splice up -2%.
Screening O=c1cc(-c2ccc(O)cc2)oc2ccc3ccccc3c12 returned ELG1 genotox inconclusive, FLuc modulator 0.067µM*, ELG1 DNA repair inconclusive, NPC1 promoter act 0.89µM* and Rab9 prom act inconclusive.
C=CC[C@@H](CC(=O)N(CCO)Cc1ccccc1)C(=O)N[C@@H](C)COC(=O)[C@@H](CC=C)CC(=O)OC(C)(C)C was read as ELG1 genotox 0% and ELG1 DNA repair -3%.
`O=[N+]([O-])c1cc(-c2n[nH]c(-c3ccccc3)n2)cc([N+](=O)[O-])c1` gave ELG1 genotox 0%, FLuc modulator 2%, ELG1 DNA repair inconclusive, NPC1 promoter act 1%, Rab9 prom act 2% and SMN2 splice up -16%.
For O=C(CCl)Nc1cccc2ncccc12 the results were ELG1 genotox -11%, FLuc modulator -2%, ELG1 DNA repair 26µM*, NPC1 promoter act -14%, Rab9 prom act -7% and SMN2 splice up -61%.
Screening O=C(Nc1ccc(N2CCN(C(=O)c3ccccc3)CC2)cc1)c1ccc(Br)o1 returned ELG1 genotox -25%, FLuc modulator 1%, ELG1 DNA repair inconclusive, NPC1 promoter act 8%, Rab9 prom act 0% and SMN2 splice up -14%.
Screening O=C(N/N=C\c1ccccc1)c1ccccc1-n1cccc1 returned ELG1 genotox 0%, FLuc modulator 2%, ELG1 DNA repair 2%, NPC1 promoter act -2%, Rab9 prom act -3% and SMN2 splice up -4%.
`CC(C)(C)c1csc(NC(=O)c2cccs2)n1` gave ELG1 genotox inconclusive, FLuc modulator 11µM*, ELG1 DNA repair inconclusive, NPC1 promoter act 3.2µM* and Rab9 prom act 3.5µM*.
Cc1ccc(-c2nnc(-c3cccc(NC(=O)c4cccs4)c3)o2)cc1 was read as ELG1 genotox -6%, FLuc modulator 2.7µM*, ELG1 DNA repair inconclusive, NPC1 promoter act 29%, Rab9 prom act 2% and SMN2 splice up -14%.
`CS(=O)(=O)N1CCN(c2ccccc2NC(=O)c2cc3ccccc3o2)CC1` gave ELG1 genotox -8%, FLuc modulator -8%, ELG1 DNA repair 21µM*, NPC1 promoter act 13% and Rab9 prom act 12%.
Screening O=C(O)Cn1c(SCc2cccc3ccccc23)nc2ccccc21 returned ELG1 genotox 0%, FLuc modulator 17µM*, ELG1 DNA repair 0%, NPC1 promoter act -6%, Rab9 prom act -3% and SMN2 splice up 4%.
Screening CC(C)Oc1ccc(CNC(=O)c2ccc(CS(=O)c3cccc(Cl)c3)o2)cc1 (configuration not stated) returned FLuc modulator -11%.
`CN(C)c1ccc(CNC(=O)C2CCN(S(=O)(=O)c3cn(C)cn3)CC2)cc1` gave FLuc modulator -1%.
CC(C)CCn1c(=O)c2cccnc2n(CC(=O)Nc2ccc(F)cc2)c1=O was read as FLuc modulator 5% and SMN2 splice up 6%.
For COc1ccccc1CNC(=O)c1oc2ccc3c(c2c1C)C(=O)CC(C)(C)O3 the results were FLuc modulator 5.4µM* and SMN2 splice up 13%.
Screening CC1CCC/C(=C\Nc2ccc(C(=O)O)c(O)c2)C1=O (configuration not stated) returned ELG1 genotox inconclusive, FLuc modulator 11µM*, ELG1 DNA repair inconclusive, NPC1 promoter act 3.5µM* and Rab9 prom act 3.5µM*.
`COc1cc(NC(=O)c2cccs2)c(C(=O)OCC(=O)c2cc(C)n(-c3ccc(F)cc3)c2C)cc1OC` gave ELG1 genotox 8%, FLuc modulator 9.5µM*, ELG1 DNA repair inconclusive, NPC1 promoter act 0%, Rab9 prom act 0% and SMN2 splice up -9%.
For COc1ccc(C(=O)COc2ccc(F)cc2)c(O)c1 the results were ELG1 genotox inconclusive, FLuc modulator 13µM*, ELG1 DNA repair inconclusive, NPC1 promoter act 3.2µM* and Rab9 prom act inconclusive.
COc1ccccc1NC(=O)CSc1nc2ccccc2c2nc(-c3ccccc3)nn12 was read as FLuc modulator -2%.
COc1ccc(Cl)cc1NCc1nnc2n1CCCCC2 was read as FLuc modulator -1%.
`O=C(NCCSCc1ccc(Cl)cc1)C1CCN(S(=O)(=O)Cc2ccccc2)CC1` gave FLuc modulator 0%.
`COc1ccc(C(=O)n2nc(-c3ccc(OC)cc3)nc2N)cc1` gave ELG1 genotox 6%, FLuc modulator -1%, ELG1 DNA repair 0%, NPC1 promoter act -8%, Rab9 prom act 0% and SMN2 splice up 23%.
Screening N#C/C(=C\c1ccc(C#N)cc1)C(=O)c1ccccc1 returned ELG1 genotox 6%, FLuc modulator inconclusive, ELG1 DNA repair 21%, NPC1 promoter act 5% and Rab9 prom act -2%.

Assay outcomes deposited in PubChem BioAssay by National Center for Advancing Translational Sciences (NCATS).
